# Results reported in PubChem BioAssay.
# The source made the active and inactive calls.
# Key:
# [1] = optical density shifts of acrAB sulA E. coli – strain DRC41, OD650, 48 h, E. coli filamentation inducer project, primary screen (AID 1152); details: higher = more signal, called active from +8 up or from −8 down;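 further: E. coli MC1000 strain DRC41 lacking acrAB efflux pump and sulA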
# [2] = probe aLefty1 binding on compound microarray – biochemical, small-molecule microarray, 635/667 nm fluorescence, primary screen (AID 1153); details: higher = more signal;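 further: score merges spot fluorescence with signal-to-noise ratio from the scanned slide images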
# [3] = plasmodial surface anion channel blockers, osmotic lysis – cell-based, P. falciparum Indochina, OD700, 1 h, primary screen (AID 1154); details: P. falciparum Indochina infected RBC osmotic lysis, higher = more signal, called active from +8 up or from −8 down
# [4] = plasmodial surface anion channel blockers, osmotic lysis – cell-based, P. falciparum Indochina, OD700, 2 h, primary screen (AID 1155);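 further: lysis reports solute entry through the parasite surface anion channel PSAC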; details: P. falciparum Indochina infected erythrocytes, higher = more signal, called active from +8 up or from −8 down
# [5] = changes in parasitized red cell lysis, either direction – P. falciparum Indochina, OD700, 3 h, PSAC antagonist project, primary screen (AID 1156); details: P. falciparum-infected erythrocytes, osmotic lysis, higher = more signal, called active from +8 up or from −8 down
# [6] = plasmodial surface anion channel blockers, osmotic lysis – cell-based, P. falciparum Indochina, OD700, 18 h, primary screen (AID 1157); details: P. falciparum Indochina infected erythrocytes, osmotic lysis OD700, 18 h; higher = more signal, called active from +8 up or from −8 down
# [7] = S6 kinase pathway phospho-S6 level changes – cell-based, A549, cytoblot, luminescence, serum-stimulated, primary screen (AID 1158); details: 5 h, higher = more signal;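 further: serum-stimulated A549 lung adenocarcinoma cells; signal is phosphorylated S6 detected by cytoblot immunostaining with HRP secondary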
# [8] = target: NADPH oxidase 2 (Homo sapiens) (UniProt P04839); test: compounds shifting NOX2 Amplex Red fluorescence – cell-based, HEK293-NOX2, PMA-stimulated, NOX inhibitor project, primary screen (AID 1159); details: 45 min, higher = more signal, called active from +8 up or from −8 down; further: test concentration not given here
# Chain of NADPH oxidase 2 (Homo sapiens) (P04839 whole entry, looked up): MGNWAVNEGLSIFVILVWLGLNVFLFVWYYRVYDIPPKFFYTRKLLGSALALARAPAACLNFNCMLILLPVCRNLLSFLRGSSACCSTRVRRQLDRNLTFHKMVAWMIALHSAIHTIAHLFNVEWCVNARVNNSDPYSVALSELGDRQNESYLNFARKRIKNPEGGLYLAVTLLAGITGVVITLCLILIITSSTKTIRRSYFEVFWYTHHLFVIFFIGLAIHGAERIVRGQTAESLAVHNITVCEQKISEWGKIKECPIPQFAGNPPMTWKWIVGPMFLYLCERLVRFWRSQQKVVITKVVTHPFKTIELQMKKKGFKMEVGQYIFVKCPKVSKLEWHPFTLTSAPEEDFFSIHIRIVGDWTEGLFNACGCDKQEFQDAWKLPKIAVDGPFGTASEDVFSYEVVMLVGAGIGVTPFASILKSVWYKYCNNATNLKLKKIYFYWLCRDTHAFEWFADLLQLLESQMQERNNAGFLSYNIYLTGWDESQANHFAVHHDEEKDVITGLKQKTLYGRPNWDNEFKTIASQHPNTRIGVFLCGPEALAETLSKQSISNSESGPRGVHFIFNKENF
# [9] = target: NADPH oxidase 4 (Homo sapiens) (UniProt Q9NPH5); test: compounds shifting NOX4 Amplex Red fluorescence – cell-based, HEK293-NOX4, tetracycline-induced, NOX inhibitor project, primary screen (AID 1160); details: HEK293-NOX4, Amplex Red H2O2 fluorescence, 45 min; higher = more signal, called active from +8 up or from −8 down
# Chain of NADPH oxidase 4 (Homo sapiens) (Q9NPH5 whole entry, looked up): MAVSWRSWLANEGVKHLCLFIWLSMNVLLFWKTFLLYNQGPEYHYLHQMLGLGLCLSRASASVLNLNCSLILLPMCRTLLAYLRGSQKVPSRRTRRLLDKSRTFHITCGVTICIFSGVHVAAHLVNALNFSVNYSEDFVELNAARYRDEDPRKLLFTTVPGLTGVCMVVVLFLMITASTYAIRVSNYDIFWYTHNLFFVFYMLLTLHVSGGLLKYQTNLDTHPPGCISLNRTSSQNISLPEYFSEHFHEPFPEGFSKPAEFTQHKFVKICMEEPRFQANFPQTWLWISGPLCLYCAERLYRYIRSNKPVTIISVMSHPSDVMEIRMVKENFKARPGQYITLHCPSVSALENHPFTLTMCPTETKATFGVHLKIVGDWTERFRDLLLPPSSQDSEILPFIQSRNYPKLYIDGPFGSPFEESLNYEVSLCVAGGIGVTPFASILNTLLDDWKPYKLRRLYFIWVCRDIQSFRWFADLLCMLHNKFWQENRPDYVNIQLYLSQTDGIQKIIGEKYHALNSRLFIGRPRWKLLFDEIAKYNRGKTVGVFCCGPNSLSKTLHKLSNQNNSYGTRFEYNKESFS
# [10] = target: NADPH oxidase 5 (Homo sapiens) (UniProt Q96PH1); test: compounds shifting NOX5 Amplex Red fluorescence – cell-based, HEK293-NOX5, NOX inhibitor project, primary screen (AID 1161); details: HEK293-NOX5, ionomycin, 45 min, higher = more signal
# Chain of NADPH oxidase 5 (Homo sapiens) (Q96PH1 whole entry, looked up): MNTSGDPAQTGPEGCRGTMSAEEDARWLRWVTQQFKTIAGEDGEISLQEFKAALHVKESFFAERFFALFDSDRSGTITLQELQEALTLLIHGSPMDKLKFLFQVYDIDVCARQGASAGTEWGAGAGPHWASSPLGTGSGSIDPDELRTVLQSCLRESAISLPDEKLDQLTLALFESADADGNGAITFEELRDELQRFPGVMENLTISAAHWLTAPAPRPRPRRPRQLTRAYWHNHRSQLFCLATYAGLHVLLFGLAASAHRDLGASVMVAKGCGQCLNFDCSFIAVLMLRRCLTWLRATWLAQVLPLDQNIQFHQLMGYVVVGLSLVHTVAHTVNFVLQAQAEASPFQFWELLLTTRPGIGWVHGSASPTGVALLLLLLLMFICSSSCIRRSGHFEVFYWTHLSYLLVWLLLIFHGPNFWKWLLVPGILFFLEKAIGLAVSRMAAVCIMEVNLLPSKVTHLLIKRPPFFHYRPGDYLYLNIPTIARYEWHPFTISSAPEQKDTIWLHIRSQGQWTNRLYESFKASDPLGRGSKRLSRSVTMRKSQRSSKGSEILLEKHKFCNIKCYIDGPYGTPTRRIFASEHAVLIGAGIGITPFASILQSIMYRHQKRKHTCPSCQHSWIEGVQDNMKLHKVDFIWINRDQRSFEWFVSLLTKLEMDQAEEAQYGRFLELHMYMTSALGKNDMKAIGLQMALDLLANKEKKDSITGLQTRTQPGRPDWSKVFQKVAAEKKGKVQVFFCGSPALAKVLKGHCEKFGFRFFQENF
Compound,z-score [1],composite z-score [2],z-score [3],z-score [4],z-score [5],z-score [6],z-score [7],z-score [8],z-score [9],z-score [10]
C#CCN([C@@H](Cc1ccccc1)C(=O)OC)[C@@H](/C=C/C1CC1)[C@H](O)Cc1ccccc1,-0.634 (inactive),-0.0538,1.09 (inactive),0.443 (inactive),-0.0572 (inactive),-0.307 (inactive),-0.169,-0.284 (inactive),-0.417 (inactive),-2.34
CS(=O)(=O)CCOC(=O)C1=CC(CCCO)=CC(c2ccc(CN3CCCC3)cc2)N(Cc2sc3ccccc3c2Cl)C=C1C(=O)OCCS(C)(=O)=O (stereo not given),-0.794 (inactive),0.85,3.35 (inactive),0.586 (inactive),0.51 (inactive),0.428 (inactive),-0.261,0.44 (inactive),-0.567 (inactive),-0.719
COc1ccc(CCNC(=O)[C@@]2(Cc3ccccc3I)c3ccccc3C(=O)N(C3CCCCC3)[C@H]2c2ccc(CO)cc2)cc1,0.535 (inactive),-0.104,3.52 (inactive),0.502 (inactive),1.27 (inactive),-0.31 (inactive),3.35,0.189 (inactive),-1.09 (inactive),-2.19
O=C1C2C=CC(C(O)c3ccco3)N(Nc3ccccc3F)C2C(=O)N1c1ccccc1 (stereo not given),-1.72 (inactive),0.361,0.188 (inactive),1.05 (inactive),-0.197 (inactive),0.975 (inactive),-0.754,-0.73 (inactive),0.251 (inactive),-1.64
COc1ccc([C@H]2OC[C@@H]3C[C@H](Cc4ccccc4)C(=O)N32)cc1,-0.446 (inactive),0.015,1.96 (inactive),0.92 (inactive),-0.356 (inactive),0.284 (inactive),-0.133,0.829 (inactive),0.284 (inactive),0.695
CC(C)C(CO)N1C(=O)[C@@H]2[C@H]3C(=O)OCC=C[C@H]3OC23C=CCN(c2ccc(Cl)cc2)C(=O)[C@@H]13 (stereo not given in full),0.284 (inactive),-0.0642,0.0695 (inactive),0.406 (inactive),1.06 (inactive),0.035 (inactive),-0.4,1.1 (inactive),0.164 (inactive),1.78
CC(=O)NCCCC[C@@H]1NC(=O)[C@@H]2C[C@H](C(=O)NCCCCCN)[C@H](c3cccc(OCCO)c3)N2C1=O,2.26 (inactive),-0.22,2.03 (inactive),-0.543 (inactive),1.98 (inactive),-1.27 (inactive),4.55,1.14 (inactive),1.06 (inactive),1.74
O=C1O[C@@H](c2ccccc2)[C@@H](c2ccccc2)N2[C@@H](c3ccc(OCCO)cc3)[C@]3(C(=O)Nc4ccc(C#CC5=CCCCC5)cc43)[C@@H](C(=O)NC[C@H](O)c3ccccc3)[C@H]12,-0.836 (inactive),1.38,1.96 (inactive),0.982 (inactive),-0.607 (inactive),0.381 (inactive),-0.164,1.61 (inactive),0.433 (inactive),0.469
COC(=O)[C@@]1(Cc2ccc(OC)cc2)[C@H]2c3cc(C(=O)N4CCCC4)n(CCc4c[nH]c5ccc(O)cc45)c3C[C@H]2CN1C(=O)c1ccccc1,-0.0255 (inactive),0.302,8.22 (active),0.847 (inactive),1.27 (inactive),1.11 (inactive),-0.029,-0.648 (inactive),-6.51 (inactive),-3.5
CN1C(=O)C2C=CC(C(O)c3cccn3C)N(Nc3ccc([N+](=O)[O-])cc3[N+](=O)[O-])C2C1=O (stereo not given),-0.824 (inactive),0.551,0.627 (inactive),1.31 (inactive),-0.0499 (inactive),1.17 (inactive),-1.11,-0.797 (inactive),-1.5 (inactive),-1.27
COCCOC(=O)N1C(=O)[C@@]2(c3cc(C#CC4=CCCCC4)ccc31)[C@H](c1ccccc1OCCO)N1[C@H](c3ccccc3)[C@H](c3ccccc3)OC(=O)[C@H]1[C@@H]2C(=O)N1CCN(c2ncccn2)CC1,0.978 (inactive),1.04,1.04 (inactive),-0.579 (inactive),0.281 (inactive),-0.492 (inactive),0.65,0.976 (inactive),0.868 (inactive),1.32
COC(=O)[C@@]1(Cc2ccccc2)[C@H]2c3cc(C(=O)N4CCCC4)n(CCc4ccccn4)c3C[C@H]2CN1C(=O)c1ccccc1,-1.5 (inactive),0.928,1.93 (inactive),0.0978 (inactive),1.54 (inactive),0.569 (inactive),-0.266,0.267 (inactive),0.311 (inactive),-3.01
CC(C)C(CO)N1C(=O)[C@@H]2C3C(=O)OCCC/C=C\[C@H]3OC23C=CCN(c2ccc4ccccc4c2)C(=O)[C@@H]13 (stereo not given in full),-0.546 (inactive),0.0533,1.03 (inactive),0.36 (inactive),0.204 (inactive),0.478 (inactive),-0.428,1.77 (inactive),0.767 (inactive),1.69
CCCCC[C@H]1OC[C@@]23C=C(Br)[C@@H](CC12)[C@@]1(CO1)C3=O (stereo not given in full),-1.12 (inactive),-0.294,1.66 (inactive),0.533 (inactive),0.487 (inactive),0.184 (inactive),-0.446,-0.459 (inactive),0.438 (inactive),0.134
CCOC(=O)C[C@H]1[C@H](OC(=O)Cc2ccc3c(c2)OCO3)[C@@H](NC(=O)C2CCCCC2)c2cc(OCCCO)ccc2N1C(=O)c1ccccc1,2.81 (inactive),-0.06,1.27 (inactive),0.569 (inactive),-0.481 (inactive),0.0872 (inactive),0.524,-0.233 (inactive),0.636 (inactive),-0.206
COc1cc(NN2C(C(O)c3ccco3)C=CC3C(=O)N(C)C(=O)C32)cc(OC)c1OC (stereo not given),-1.82 (inactive),0.429,0.715 (inactive),0.959 (inactive),0.214 (inactive),1.1 (inactive),-0.808,-1.95 (inactive),-3.55 (inactive),-2.81
COC(=O)[C@@H]1N=C(c2ccc(OCCCO)cc2)O[C@@H]1C,0.608 (inactive),0.0945,19 (active),2.23 (inactive),0.404 (inactive),0.448 (inactive),0.299,-1.93 (inactive),0.134 (inactive),-0.647
COc1ccc(CCNC(=O)[C@@H]2c3ccccc3C(=O)N(C3CCCCC3)[C@H]2c2ccc(CO)cc2)cc1,-0.71 (inactive),-0.0149,2.58 (inactive),0.163 (inactive),1.71 (inactive),0.0567 (inactive),0.491,-0.415 (inactive),-0.546 (inactive),-2.31
Cc1ccccc1C(O)C1C=CC2C(=O)NC(=O)C2N1Nc1ccccn1 (stereo not given),-0.908 (inactive),-0.229,0.408 (inactive),0.608 (inactive),-0.0205 (inactive),0.68 (inactive),-1.01,-0.444 (inactive),-2.62 (inactive),-1.27
COc1ccc(C(=O)Nc2ccc(CN3C(=O)[C@]4(O[C@H](CC(=O)N5Cc6ccccc6C[C@H]5CO)[C@@H]([Si](C)(C)c5ccc(OC)cc5)[C@@H]4C)c4ccccc43)cc2)cc1,-0.298 (inactive),0.0004,3.15 (inactive),1.5 (inactive),1.15 (inactive),0.941 (inactive),0.383,0.545 (inactive),-0.307 (inactive),2.12
COC(=O)[C@@]1(Cc2ccccc2)[C@H]2c3cc(C(=O)N(C)C)n(Cc4ccc(C)o4)c3C[C@H]2CN1C(=O)c1ccccc1,-1.91 (inactive),1.25,2.55 (inactive),-0.381 (inactive),0.541 (inactive),-1.54 (inactive),1.97,-3.27 (inactive),-2.44 (inactive),-4.77
CC1CC/C=C\[C@H]2OC34C=CCN(C(C)(C)C)C(=O)[C@H]3N(CCCCCO)C(=O)[C@@H]4C2C(=O)O1 (stereo not given in full),-0.121 (inactive),-0.0984,0.204 (inactive),0.437 (inactive),-0.136 (inactive),0.21 (inactive),-0.333,0.673 (inactive),-0.225 (inactive),1.3
CCCCCCc1nc(Cc2cc(OC)c(OC)c(OC)c2)cc2c1[Si](C(C)C)(C(C)C)OC2,-0.56 (inactive),-0.131,0.88 (inactive),-0.221 (inactive),0.908 (inactive),-0.718 (inactive),0.552,-4.01 (inactive),-1.88 (inactive),-5.31
CN1C2C=C(CCCO)C(C3C(=O)N(C(N)=O)C(=O)C32)C1C1CC1 (stereo not given),-0.625 (inactive),-0.188,-0.234 (inactive),-0.0718 (inactive),-0.624 (inactive),-0.0366 (inactive),-0.896,0.191 (inactive),-0.07 (inactive),0.257
C=CC[C@@H](OC(=O)Nc1ccc(SC)cc1)c1ccc(O)c(F)c1,0.959 (inactive),-0.0573,24.1 (active),6.56 (inactive),1.9 (inactive),1.04 (inactive),0.42,-5.77 (inactive),-2.85 (inactive),-3.25
CCOC(=O)C[C@H]1[C@H](OC(=O)c2ccc(C(=O)c3ccccc3)cc2)[C@@H](NC(=O)C2CCCCC2)c2cc(OCCCO)ccc2N1C(=O)c1ccc2ccccc2n1,1.94 (inactive),0.596,3.11 (inactive),0.347 (inactive),-0.238 (inactive),0.0872 (inactive),0.0955,-1.62 (inactive),0.402 (inactive),0.124
